Screening data deposited in PubChem by National Center for Advancing Translational Sciences (NCATS).
Rows were chosen to be rich in hits. Some 12% of all compounds tested hit in one or more screens of this group.
Sfp PPTase inh: qHTS Assay for Inhibitors of Bacillus subtilis Sfp phosphopantetheinyl transferase (PPTase); Potency, µM, without a hit: largest response in the series, negative = inhibition, hits mostly inhibitors; 310,000 tested, 3.5% active; Biochemical Sfp PPTase activity, qHTS; 4'-phosphopantetheinyl transferase ffp (Bacillus subtilis), Q9F4F7; AID 1490, 2009;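 note: the enzyme is Sfp with the accession as filed and its product quenches rhodamine fluorescence; 0% = enzyme reaction without inhibitor and -100% = no enzyme wells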
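Step 1, compound plus 15 nM Sfp-PPTase, 15 min, room temperature. Step 2, add rhodamine-CoA (5 uM) and BHQ-2-YbbR (12.5 uM). Step 3, read 525/598 nm fluorescence at 0 and 30 min.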
VP16 counter: VP16 counterscreen qHTS for inhibitors of ROR gamma transcriptional activity; Potency, µM (doses to about 53.6 µM), inactives show top-dose activity, negative = inhibition, actives largely listed as inhibitors; 310,000 tested, 3.5% active; AID 2546, 2010; Drosophila S2 Gal4-VP16 UAS-luciferase, luminescence, 20 h;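 note: Gal4-VP16 expression switched on by copper sulfate through the metallothionein promoter; nearly all actives have a fitted effect of over 50% in size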
RORg inh: qHTS for inhibitors of ROR gamma transcriptional activity. Nuclear receptor ROR-gamma (Mus musculus), P51450. Drosophila S2 Gal4-RORgamma UAS-luciferase reporter, 20 h. Potency, µM (series often up to 53.6 µM), inactives show at the highest dose activity change, negative = inhibition, usual class: inhibitors. 310,000 tested, 5.4% active; note: nearly all actives have a fitted effect of over 60% in size
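Luciferase reporter read in Schneider cells carrying Gal4-RORγ (mouse) and UAS-Photinus luciferase; cells given compound 1 h before 700 uM copper sulfate induction, then incubated 20 h at ambient temperature.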
PLK1 PBD block: qHTS for Inhibitors of PLK1-PDB (polo-like kinase 1 - polo-box domain): Primary Screen; Potency, µM, for the others: max response, negative = inhibition, hits mostly inhibitors; 360,000 tested, 2.8% active; Serine/threonine-protein kinase PLK1 (Homo sapiens), P53350; Plk1 PBD binding of FITC phosphopeptide, fluorescence polarization; note: series mostly up to about 57 µM; nearly all actives have a fitted effect of over 65% in size
Target sequence (P53350 whole entry, looked up, the tested form may be a part): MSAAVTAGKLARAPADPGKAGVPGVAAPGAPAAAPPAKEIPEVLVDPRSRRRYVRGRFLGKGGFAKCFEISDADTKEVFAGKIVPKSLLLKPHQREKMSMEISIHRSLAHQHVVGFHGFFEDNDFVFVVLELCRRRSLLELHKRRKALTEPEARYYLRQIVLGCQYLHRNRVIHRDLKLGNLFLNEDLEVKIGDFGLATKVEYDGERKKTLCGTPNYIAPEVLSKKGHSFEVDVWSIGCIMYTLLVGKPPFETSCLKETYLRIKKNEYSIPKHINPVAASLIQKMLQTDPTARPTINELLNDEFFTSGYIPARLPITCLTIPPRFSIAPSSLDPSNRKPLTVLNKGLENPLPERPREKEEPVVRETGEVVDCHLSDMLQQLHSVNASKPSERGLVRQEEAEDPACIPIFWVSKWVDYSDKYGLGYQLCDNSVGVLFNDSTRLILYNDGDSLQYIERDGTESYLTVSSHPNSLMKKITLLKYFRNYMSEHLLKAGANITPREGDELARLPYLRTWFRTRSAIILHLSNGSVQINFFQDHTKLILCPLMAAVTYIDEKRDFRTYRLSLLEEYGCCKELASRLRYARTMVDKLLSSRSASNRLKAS
ALDH1A1 block: qHTS Assay for Inhibitors of Aldehyde Dehydrogenase 1 (ALDH1A1); Potency, µM (titrated, usually from 75.3 µM), inactives show at the top dose activity, negative = inhibition, hits mostly inhibitors; 220,000 tested, 7.3% active; Purified ALDH1A1, NADH fluorescence, propionaldehyde substrate; AID 1030, 2008; Aldehyde dehydrogenase 1A1 (Homo sapiens), P00352; active = well fitted inhibition curve with a large enough effect, not every such curve was filed as active; inconclusive = small, poorly fitted or top-dose-only effect, or another doubt; inactive = no such curve, though single readings can be large or run the other way;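 note: plate controls were no enzyme wells and a reference inhibitor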
An asterisk follows results filed as active; ? = inconclusive; · = not tested or not shown; [ ] = remark or other dose. Unless noted, calls come from the whole dose curve; as a rule, active = well fitted curve in the direction sought with a large enough effect; inconclusive = small, poorly fitted or top-dose-only effect, or another doubt; inactive = no such curve, though single readings can be large; an effect the other way counts as inactive or inconclusive. Unless noted, % is set by controls: 0 for no effect and ±100 for the full control effect; potency is the fitted concentration of half-maximal effect.

SMILES	Sfp PPTase inh	VP16 counter	RORg inh	PLK1 PBD block	ALDH1A1 block
CSCC[C@H](NC(=O)[C@H](CC(C)C)NC(=O)CNC(=O)[C@H](Cc1ccccc1)N(C)C(=O)[C@H](Cc1ccccc1)NC(=O)[C@H](CC(=O)O)NC(=O)[C@@H](N)CC(=O)O)C(N)=O	19.9%	1.2%	11.1%	·	·
CC(C)(C)c1ccc(S(=O)(=O)NC(=O)C2(C)CCN2C(=O)C2CC2)cc1 (stereo not drawn)	·	·	·	-0.1%	·
O=C(O)c1cc(N/N=C/c2ccc(N3CCOCC3)cc2)ccc1Cl	-12.2%	?	7.08µM*	-22.6%	·
CC1CCN(C(=O)c2ncn3c2c(=O)[nH]c2ccc(Br)cc23)CC1	·	·	·	5.2%	·
CC(C)c1ccc(-n2nnnc2SCc2nc(N)nc(N)n2)cc1	·	·	·	-15.1%	·
COc1ccc(C2=Nn3c(nnc3-c3cc(OC)ccc3OC)SC2)c(OC)c1	-21.4%	-5.2%	23.5%	·	·
C=CCNC(=S)/N=c1/ccccn1CC	-4.6%	-2.1%	10µM*	-16.8%	·
C=C(C)COc1ccc(-c2[nH]ncc2-c2ccccc2)c(O)c1	11.6%	?	?	1.3%	-12.7%
On1nnc2ccccc21	-7.1%	-1.1%	23.7%	-16.1%	·
Cc1cc(C(=O)Nc2c(F)cc(F)cc2Br)cs1	-4.9%	6.3%	4.5%	-3.1%	·
Cc1cc(C(=O)NC(=S)Nc2ccccc2N2CCCC2)ccc1[N+](=O)[O-]	-0.4%	3.16µM*	2.51µM*	0.6%	?
O=C(c1ccc2c(c1)OCO2)N1CCN(c2ccc(Cl)cc2)CC1	-15.6%	-15.7%	3.2%	-2.2%	?
CC(=O)Oc1ccc(/C=C2/CCc3ccccc3C2=O)cc1	-7.6%	10µM*	8.91µM*	1.7%	?
Cc1csc2ncc(C(=O)Nc3ccc4c(c3)OCCO4)c(=O)n12	14.3%	-3.6%	19.6%	-11.8%	8.91µM*
Nc1ccc(Nc2ccccc2)c(Cl)c1	-23.2%	5.0%	13.0%	-10.7%	14.1µM*
Cc1cccc(NC(=S)NCCc2ccc(S(N)(=O)=O)cc2)c1C	1.5%	2.1%	-10.5%	-16.1%	7.0%
CC1CC(C)CN(C(=O)c2nn(C)c3c2CS(=O)(=O)c2ccccc2-3)C1 (stereo not drawn)	9.6%	-25.3%	-1.4%	-10.8%	·
O=C(CCl)Nc1c2c(nn1-c1ccccc1)CSC2	14.5%	?	?	26.7µM*	·
CC(=O)N1CCC[C@@]2(CCN(Cc3ccc(C#N)cc3)C2)C1	6.7%	-10.9%	-3.0%	·	-12.8%
COc1cnc(-c2ccccn2)nc1Sc1c(Cl)cccc1Cl	21.3%	10µM*	3.16µM*	-4.8%	1.6%
CC1=NN(C(=O)Cn2nc([N+](=O)[O-])c(Br)c2C)C(O)(C(F)(F)F)C1 (stereo not drawn)	19.2%	?	10µM*	-4.8%	9.5%
Cc1ccc(Nc2nc3ccccc3s2)c(C)c1	-7.3%	?	?	-9.2%	4.1%
COC(=O)C1(C(=O)OC)C[C@H]2CON=C2[C@H]1c1ccccc1	-20.1%	2.1%	-6.0%	·	3.1%
CSc1ccccc1NC(=O)c1noc2c1CCC2	20µM*	?	?	?	25.1µM*
O=S(=O)(NC1CCCC1)c1ccc(F)cc1F	·	·	·	-1.0%	·
SMILES	Sfp PPTase inh	VP16 counter	RORg inh	PLK1 PBD block	ALDH1A1 block
COC(=O)c1ccc(C(=O)Nc2nc3cc(N)c(C)cc3s2)cc1	2.1%	?	-14.2%	2.3%	·
O=C(NN=Cc1ccccc1O)C(O)(c1ccccc1)c1ccccc1	·	·	·	3.4%	·
CC(C)(C)N1C(=O)c2ccccc2NC(=O)N1Cc1ccccc1	12.3%	10.4%	-15.5%	-1.2%	4.0%
Cc1ccc(-c2nnc(-c3cccc(Br)c3)o2)cc1	17.8%	-9.8%	?	26.7µM*	11.5%
Cc1nc2c(C(=O)NCCC(C)C)c[nH]n2c(=O)c1Cc1ccccc1F	3.3%	10.2%	5.4%	21.2µM*	-4.3%
CN1C(=O)/C(=C/c2ccc(C(=O)Nc3ccc(O)cc3C(=O)O)cc2)SC1=S	?	-16.0%	32.5%	?	·
c1ccc(CSc2ccc(-c3ccccn3)nn2)cc1	9.1%	1.5%	7.94µM*	-3.1%	6.7%
CCC1(C)Cc2ccccc2C(=S)N1 (stereo not drawn)	-20.2%	?	8.91µM*	-18.9%	0.2%
CC(=O)OC(=C(OC(C)=O)c1ccccc1)c1ccccc1	·	·	·	-4.9%	·
COC(=O)C(C(C)=O)C(NC(=O)NCc1ccccc1)c1ccccc1 (stereo not drawn)	-4.9%	-7.1%[10 µM]	5.9%[10 µM]	·	-15.5%[13.5 µM]
Cc1cc2nc(C3CCCCC3)c(Cc3cccc(F)c3)n2c(C)c1Br	·	·	·	-1.8%	·
Cn1cnc2nc(NCCO)nc(NCc3ccccc3)c21	4.7%	·	·	·	-8.5%
Cc1ccc(NC(=S)N2CCN(c3ncccn3)CC2)c(C)c1	32.7%	?	35.5µM*	-3.5%	-7.0%
COc1ccc2nc(Nc3nc(CSc4nnnn4-c4ccccc4)cc(=O)[nH]3)nc(C)c2c1	16.9%	-4.0%	-2.7%	-8.5%	?
CCC(=O)Nc1nc(=S)ss1	10µM*	?	-33.4%	21.2µM*	2µM*
Cc1ccc(C)c(NC(=S)NNc2ccc(F)cc2F)c1	-17.4%	3.16µM*	?	?	·
CC1=CC[C@@]2(CO)COC(c3ccccc3O)C1C2 (stereo partly drawn)	-13.2%	-3.7%	0.0%	·	?
CCCn1c(/C=N/Nc2nc3ccccc3[nH]2)nc2ccccc21	?	3.16µM*	2µM*	5.5%	-3.2%
O=S(=O)(c1c(Cl)sc(Cl)c1Br)N1CCCC1	5.8%	-2.3%	2.7%	0.2%	14.1µM*
CC(C)c1ccc(/C=C/C(=O)NCc2ccc(S(N)(=O)=O)cc2)cc1	20.6%	-3.8%	19.8%	-3.1%	28.2µM*
CCOC(=O)C1=C(C)NC(=O)N[C@@H]1c1coc2cc(C)cc(C)c2c1=O	·	·	·	·	5.2%[13.5 µM]
Cc1ccc(-c2n[nH]c(=S)n2/N=C/c2ccc(C(=O)O)cc2)cc1	?	-1.8%	-17.9%	-14.5%	·
O=C(/C=C/c1ccco1)Nc1scc(-c2ccccc2)c1C(=O)O	-55.9%	?	10µM*	?	·
N#CCCn1c(=O)c(-c2ccc(F)cc2)nc2cnc(N3CCNCC3)nc21	12.2%	-5.3%	3.9%	·	?
CCc1ccccc1NC(=O)CN1C(=O)C2CCCN2c2ncc(Cl)cc21 (stereo not drawn)	-0.5%	5.4%	21.0%	-8.6%	17.8µM*
Cc1ccc(NC(=O)c2noc3c2CCc2ccccc2-3)cc1	-28.5%	1.8%	31.9%	-8.2%	-3.9%
O=C(O)C(Cc1ccccc1)N1C(=O)/C(=C/c2cccnc2)SC1=S (stereo not drawn)	79.4µM*	-1.4%	21.5%	-0.5%	·
c1ccc(CSc2ccc(-c3ccco3)nn2)cc1	31.6µM*	3.7%	-1.5%	-23.6%	39.8µM*
Cc1cccc(-c2nsc(SCC(=O)Nc3ccc4c(c3)OCO4)n2)c1	-24.1%	-5.0%	-12.5%	-24.3%	0.3%
